Results taken from PubChem BioAssay.
The source made the active and inactive calls.

How the values were obtained:
[1] = binders of probe aFSTL3 on microarray, primary screen, stem cell growth factor project, biochemical, small-molecule microarray, fluorescence 635/667 (AID 1064); conditions: higher = more signal;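 note: measures binding of the biotinylated anti-FSTL3 antibody to printed compounds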
[2] = binders from COS7 lysate, DM2A8 probe, primary screen, torsin A project, cell lysate, small-molecule microarray, fluorescence 635/667 (AID 1065); conditions: higher = more signal, COS7 lysate expressing mutant human TOR1A
[3] = binders of probe aFGF2 on microarray, primary screen, stem cell growth factor project, biochemical, small-molecule microarray, fluorescence 635/667 (AID 1067); conditions: higher = more signal;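 note: measures binding of biotinylated aFGF2 protein to printed compounds on slides; z-score merges feature fluorescence and signal-to-noise across triplicate slides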
[4] = binders of probe aFGF10 on microarray, primary screen, stem cell growth factor project, biochemical, small-molecule microarray, fluorescence 635/667 (AID 1071); conditions: higher = more signal;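 note: score merges 667 nm spot intensity and signal to noise from triplicate slides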
[5] = molecular target: Neurogenic locus notch homolog protein 2 (Homo sapiens) (UniProt Q04721); assay: Notch2 binders on small-molecule microarrays, primary screen, biochemical, small-molecule microarray, 635 nm fluorescence, stem cell growth factors (AID 1073); conditions: Notch2 binding, higher = more signal
Chain of Neurogenic locus notch homolog protein 2 (Homo sapiens) (Q04721 whole entry, looked up, canonical isoform): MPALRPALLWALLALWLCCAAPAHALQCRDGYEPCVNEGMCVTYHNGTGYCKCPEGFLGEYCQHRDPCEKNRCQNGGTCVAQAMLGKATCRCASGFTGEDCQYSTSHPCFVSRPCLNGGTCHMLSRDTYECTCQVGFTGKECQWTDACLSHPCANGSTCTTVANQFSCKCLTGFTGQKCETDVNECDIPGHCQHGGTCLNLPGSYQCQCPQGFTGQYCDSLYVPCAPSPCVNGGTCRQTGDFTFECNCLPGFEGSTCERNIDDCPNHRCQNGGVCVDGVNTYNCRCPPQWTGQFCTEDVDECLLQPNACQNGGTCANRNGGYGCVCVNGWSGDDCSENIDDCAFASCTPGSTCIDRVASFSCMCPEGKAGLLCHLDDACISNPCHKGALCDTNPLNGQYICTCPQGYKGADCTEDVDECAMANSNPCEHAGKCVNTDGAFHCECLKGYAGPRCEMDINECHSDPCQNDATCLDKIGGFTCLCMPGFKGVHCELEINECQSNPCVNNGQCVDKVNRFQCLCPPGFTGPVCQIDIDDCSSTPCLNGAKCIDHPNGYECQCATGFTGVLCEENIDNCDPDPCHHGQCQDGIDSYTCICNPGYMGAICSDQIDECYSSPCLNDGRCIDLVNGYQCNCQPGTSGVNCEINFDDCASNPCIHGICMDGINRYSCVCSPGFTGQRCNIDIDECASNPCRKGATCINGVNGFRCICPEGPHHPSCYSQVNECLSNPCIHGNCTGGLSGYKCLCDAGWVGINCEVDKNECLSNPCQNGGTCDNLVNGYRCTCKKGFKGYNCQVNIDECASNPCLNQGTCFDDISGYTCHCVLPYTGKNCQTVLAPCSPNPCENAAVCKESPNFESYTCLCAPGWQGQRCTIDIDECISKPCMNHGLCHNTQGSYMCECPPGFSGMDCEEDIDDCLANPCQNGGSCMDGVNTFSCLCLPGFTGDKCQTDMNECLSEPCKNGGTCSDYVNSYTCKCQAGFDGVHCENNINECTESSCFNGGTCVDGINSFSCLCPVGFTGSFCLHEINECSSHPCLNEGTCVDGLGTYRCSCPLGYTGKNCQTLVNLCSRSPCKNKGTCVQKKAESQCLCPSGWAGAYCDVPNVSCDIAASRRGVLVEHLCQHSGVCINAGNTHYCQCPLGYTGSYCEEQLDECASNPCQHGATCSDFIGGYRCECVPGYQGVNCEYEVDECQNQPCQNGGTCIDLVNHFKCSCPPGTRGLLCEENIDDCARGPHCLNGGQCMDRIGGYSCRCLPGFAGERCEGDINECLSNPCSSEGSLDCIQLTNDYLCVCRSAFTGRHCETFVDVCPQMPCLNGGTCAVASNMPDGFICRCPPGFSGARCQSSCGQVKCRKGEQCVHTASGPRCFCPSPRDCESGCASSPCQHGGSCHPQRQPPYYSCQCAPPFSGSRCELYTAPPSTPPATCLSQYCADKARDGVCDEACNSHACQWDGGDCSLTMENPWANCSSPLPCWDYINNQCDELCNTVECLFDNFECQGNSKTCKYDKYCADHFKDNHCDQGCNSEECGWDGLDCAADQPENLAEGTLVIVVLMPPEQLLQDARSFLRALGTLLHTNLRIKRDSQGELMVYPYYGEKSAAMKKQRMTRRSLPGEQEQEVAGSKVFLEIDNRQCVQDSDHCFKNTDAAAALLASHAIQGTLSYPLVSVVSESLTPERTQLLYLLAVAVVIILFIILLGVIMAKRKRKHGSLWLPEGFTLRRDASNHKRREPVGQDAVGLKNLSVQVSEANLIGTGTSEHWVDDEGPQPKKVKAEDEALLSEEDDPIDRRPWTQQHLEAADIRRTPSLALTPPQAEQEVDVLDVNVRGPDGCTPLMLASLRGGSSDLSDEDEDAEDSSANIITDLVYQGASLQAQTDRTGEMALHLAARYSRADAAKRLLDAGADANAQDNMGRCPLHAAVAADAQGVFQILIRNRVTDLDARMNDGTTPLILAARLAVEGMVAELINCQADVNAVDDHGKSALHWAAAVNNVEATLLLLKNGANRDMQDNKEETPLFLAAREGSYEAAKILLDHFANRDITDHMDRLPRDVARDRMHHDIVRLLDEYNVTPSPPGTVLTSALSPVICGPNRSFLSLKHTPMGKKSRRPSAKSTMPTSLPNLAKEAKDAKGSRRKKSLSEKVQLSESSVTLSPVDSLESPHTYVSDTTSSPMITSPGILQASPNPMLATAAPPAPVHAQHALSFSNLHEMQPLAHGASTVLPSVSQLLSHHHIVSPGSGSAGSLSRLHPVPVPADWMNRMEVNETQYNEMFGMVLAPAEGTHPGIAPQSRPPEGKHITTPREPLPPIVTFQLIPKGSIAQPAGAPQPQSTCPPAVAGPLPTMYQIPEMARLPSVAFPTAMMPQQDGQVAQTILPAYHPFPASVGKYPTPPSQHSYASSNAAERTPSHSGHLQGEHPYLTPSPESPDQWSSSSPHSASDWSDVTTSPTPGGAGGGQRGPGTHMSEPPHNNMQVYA

[6] = molecular target: Pro-neuregulin-1, membrane-bound isoform (Homo sapiens) (UniProt Q02297); assay: NRG1 binders on small-molecule microarrays, primary screen, psychiatric disease protein project, biochemical, small-molecule microarray, fluorescence 635/667 (AID 1075); conditions: NRG1 binding, 635 nm fluorescence, higher = more signal;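 note: score combines 667 nm spot fluorescence with signal to noise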
Chain of Pro-neuregulin-1, membrane-bound isoform (Homo sapiens) (Q02297 whole entry, looked up, the tested form may be a part, canonical isoform): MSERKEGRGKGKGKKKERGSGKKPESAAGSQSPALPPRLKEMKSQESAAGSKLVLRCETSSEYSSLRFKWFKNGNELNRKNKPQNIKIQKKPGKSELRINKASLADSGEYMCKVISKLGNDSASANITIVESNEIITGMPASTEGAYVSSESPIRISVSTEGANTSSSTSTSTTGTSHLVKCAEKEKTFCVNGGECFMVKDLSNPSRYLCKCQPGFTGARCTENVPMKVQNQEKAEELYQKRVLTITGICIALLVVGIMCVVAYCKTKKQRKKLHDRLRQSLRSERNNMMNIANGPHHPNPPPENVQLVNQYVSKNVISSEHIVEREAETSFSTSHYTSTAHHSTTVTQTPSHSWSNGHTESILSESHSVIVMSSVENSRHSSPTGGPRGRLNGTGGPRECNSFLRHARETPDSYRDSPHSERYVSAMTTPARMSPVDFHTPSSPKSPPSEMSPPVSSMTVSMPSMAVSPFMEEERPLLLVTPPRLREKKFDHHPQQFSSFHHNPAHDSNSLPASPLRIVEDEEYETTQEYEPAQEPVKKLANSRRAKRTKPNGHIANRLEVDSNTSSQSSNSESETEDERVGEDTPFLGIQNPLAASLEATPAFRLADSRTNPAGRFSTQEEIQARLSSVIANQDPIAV

[7] = system: Neuregulin-1 EGF-like domain; assay: binders of neuregulin-1 EGF-like domain, primary screen, biochemical, small-molecule microarray, 635 nm fluorescence (AID 1081); conditions: small-molecule microarray binding, higher = more signal;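 note: binding of the protein to compounds printed on small-molecule microarray slides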
[8] = FRG1 promoter luciferase signal modulators, primary screen, FRG1 inhibition for FSHD, cell-based, C2C12 myotubes, firefly/Renilla luciferase, luminescence (AID 1084); conditions: higher = more signal, called active from +8 up or from −8 down
[9] = binders of probe aFST on microarray, primary screen, stem cell growth factor project, biochemical, small-molecule microarray, fluorescence 635/667 (AID 1086); conditions: higher = more signal;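 note: score merges 667 nm fluorescence with signal-to-noise of each printed compound spot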
[10] = binders of probe aHhip on microarray, primary screen, stem cell growth factor project, biochemical, small-molecule microarray, fluorescence 635/667 (AID 1087); conditions: higher = more signal;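 note: score merges spot fluorescence at 667nm with spot signal to noise ratio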
[11] = system: PRMT1 (protein arginine N-methyltransferase 1); assay: PRMT1 binders on small-molecule microarrays, primary screen, biochemical, small-molecule microarray, 635 nm fluorescence (AID 1088); conditions: small-molecule microarray binding, higher = more signal;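 note: binding of Prmt1 protein to compounds spotted on small-molecule microarray slides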
[12] = yeast growth modulation, basal conditions, primary screen, YJM789 clinical isolate, OD600, 24 h (AID 1089);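 note: growth of clinical yeast isolate S. cerevisiae YJM 789 seeded 1000 cells per well; test concentration not given here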; conditions: S. cerevisiae YJM789 growth, higher = more signal, called active from +8 up or from −8 down
[13] = fission yeast growth modulation, primary screen, strain 972, OD600, 24 h, no modulator (AID 1090);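 note: basal condition with compound alone and no growth modifier present; test concentration not given here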; conditions: S. pombe 972 growth, higher = more signal, called active from +8 up or from −8 down
[14] = S. cerevisiae growth modulation with rapamycin, primary screen, strain BY4716, OD600, 96 h (AID 1091); conditions: higher = more signal, called active from +8 up or from −8 down; note: test concentration not given here
[15] = molecular target: Torsin-1A-interacting protein 2 (Homo sapiens) (UniProt Q8NFQ8); assay: LULL1 binders on small-molecule microarray, primary screen, cell lysate, human LULL1 lysate, 635/667 nm fluorescence (AID 1092); conditions: hLULL1 lysate binding, 635 nm fluorescence, higher = more signal;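 note: probe is lysate of COS7 cells overexpressing human LULL1; score merges per-feature 667 nm fluorescence with signal-to-noise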
Chain of Torsin-1A-interacting protein 2 (Homo sapiens) (Q8NFQ8 whole entry, looked up): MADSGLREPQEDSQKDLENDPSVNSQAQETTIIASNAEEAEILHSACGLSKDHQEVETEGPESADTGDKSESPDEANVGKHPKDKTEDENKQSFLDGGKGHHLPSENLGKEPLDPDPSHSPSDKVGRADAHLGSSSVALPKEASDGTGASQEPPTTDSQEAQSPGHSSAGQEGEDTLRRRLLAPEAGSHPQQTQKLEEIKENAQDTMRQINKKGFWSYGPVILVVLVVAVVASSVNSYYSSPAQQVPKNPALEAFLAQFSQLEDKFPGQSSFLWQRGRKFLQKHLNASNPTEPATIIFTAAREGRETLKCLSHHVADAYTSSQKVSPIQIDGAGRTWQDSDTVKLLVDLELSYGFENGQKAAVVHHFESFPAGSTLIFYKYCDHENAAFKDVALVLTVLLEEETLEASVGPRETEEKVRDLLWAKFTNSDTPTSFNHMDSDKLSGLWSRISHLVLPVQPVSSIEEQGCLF

[16] = E. coli growth modulation, two-sided OD650, primary screen, E. coli filamentation project, strain DRC41, 24 h (AID 1093); conditions: OD650, 24 h, higher = more signal, called active from +8 up or from −8 down;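 note: MC1000 strain lacking acrAB efflux and sulA so SOS filamentation is blocked; test concentration not given here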
[17] = small-molecule microarray binders of probe aLefty2, primary screen, biochemical, biotinylated probe, 635/667 nm fluorescence (AID 1094); conditions: higher = more signal;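 note: score merges spot fluorescence near 667 nm with spot signal-to-noise ratio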
[18] = system: Noggin (protein binding on small-molecule microarray); assay: Noggin binders on small-molecule microarray, primary screen, biochemical, 635/667 nm fluorescence (AID 1095); conditions: 635 nm fluorescence, higher = more signal;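 note: score merges 667 nm feature fluorescence with signal to noise over triplicate slides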
[19] = molecular target: Neurogenic locus notch homolog protein 3 (Homo sapiens) (UniProt Q9UM47); assay: NOTCH3 binders on small-molecule microarray, primary screen, biochemical, 635/667 nm fluorescence (AID 1096); conditions: NOTCH3 binding, 635 nm fluorescence, higher = more signal
[20] = small-molecule microarray binders of probe aEGFR, primary screen, biochemical, biotinylated probe, 635/667 nm fluorescence (AID 1097); conditions: higher = more signal;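 note: probe is a biotinylated anti-EGFR antibody binding compounds printed on slides; score combines fluorescence near 667 nm and signal to noise of each spot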

SMILES	composite z-score [1]	composite z-score [2]	composite z-score [3]	composite z-score [4]	composite z-score [5]	composite z-score [6]	composite z-score [7]	z-score [8]	composite z-score [9]	composite z-score [10]	composite z-score [11]	z-score [12]	z-score [13]	z-score [14]	composite z-score [15]	z-score [16]	composite z-score [17]	composite z-score [18]	composite z-score [19]	composite z-score [20]
C=CCC(OC(C)=O)[C@@H]1[C@@H](N(Cc2cc3ccccc3o2)C(=O)c2ccc(C)cc2)c2cc(OCCCO)ccc2N1C(=O)c1ccc2ccccc2n1 (stereo not given in full)	0.216	0.189	-0.187	0.394	0.191	-0.019	-0.323	-0.508 (inactive)	0.113	0.107	0.207	-0.0537 (inactive)	-0.518 (inactive)	-0.391 (inactive)	0.285	2.74 (inactive)	-0.168	0.11	0.197	-0.129
Cc1cc(C)c(C(O)C2C=CC3C(=O)N(C)C(=O)C3N2N2CCCCC2)c(C)c1 (stereo not given)	0.0308	0.563	0.205	1.02	1.69	0.918	1.3	0.251 (inactive)	1.27	-0.206	1.54	-0.133 (inactive)	1.08 (inactive)	-0.376 (inactive)	2.99	-0.587 (inactive)	0.433	0.521	1.06	0.301
COCCOC(=O)N1C(=O)[C@@]2(c3cc(C#CCCO)ccc31)[C@H](c1ccc(OCCO)cc1)N1[C@H](c3ccccc3)[C@H](c3ccccc3)OC(=O)[C@H]1[C@@H]2C(=O)NC[C@H](O)c1ccccc1	-0.484	1.04	-0.0628	0.889	1.4	1.12	1.25	0.504 (inactive)	0.788	0.152	1.54	1.99 (inactive)	1.98 (inactive)	5.45 (inactive)	2.54	1.3 (inactive)	-0.116	1.6	1.07	-0.0286
CO[C@H]1COC(=O)[C@@H](Cc2ccccc2)NC(=O)[C@@H](C)COC(=O)CC=C[C@@H]1C	-0.533	0.806	-0.142	-0.0799	-0.172	-0.923	-0.294	0.0824 (inactive)	-0.0629	-0.0994	0.633	-0.236 (inactive)	-0.669 (inactive)	-0.555 (inactive)	-1.09	0.395 (inactive)	-0.202	1.48	0.269	-0.096
COc1ccc(C(=O)Nc2ccc(CN3C(=O)[C@]4(O[C@H](CCn5cc(CCO)nn5)[C@@H]([Si](C)(C)c5ccc(OC)cc5)[C@@H]4C)c4ccccc43)cc2)cc1	0.263	0.259	0.0331	1.05	1.46	0.485	1.09	-3.72 (inactive)	-0.177	-0.0645	1.56	1.42 (inactive)	-7.78 (inactive)	1.13 (inactive)	0.961	1.07 (inactive)	0.201	1.65	1.08	0.14
CCC(=O)[C@]12O[C@@]3([C@@H]4C(=O)OCC[C@@H]41)N(CC)C(C)=C(C(=O)OC)[C@@H](c1ccccc1)N3C2=O	0.162	-0.337	-0.116	0.0911	-0.925	0.0983	0.966	-0.13 (inactive)	-0.255	0.176	-0.486	-1.62 (inactive)	-1.89 (inactive)	-0.153 (inactive)	0.155	0.421 (inactive)	-0.0928	0.152	-0.37	-0.0818
COCCOC(=O)N1C(=O)[C@@]2(c3cc(C#CCCO)ccc31)[C@H](C(=O)N1CCCCCCC1)[C@H]1C(=O)O[C@H](c3ccccc3)[C@H](c3ccccc3)N1[C@@H]2c1ccc(O)cc1	2.61	1.22	0.188	0.514	1.15	1.17	1.13	-2.05 (inactive)	2.25	0.497	1.56	-3.75 (inactive)	-2.94 (inactive)	-1.62 (inactive)	2.91	3.27 (inactive)	1.08	1.11	1.05	0.0645
COC(=O)c1c(CC[C@@H](CO)NC(=O)N[C@H](Cn2cc(-c3cncn3C)nn2)C(C)C)oc(C(C)=O)c1C(=O)OC	-0.151	0.874	-0.043	0.66	0.193	0.692	1.09	0.0938 (inactive)	-0.201	-0.261	1.09	-0.177 (inactive)	-1.26 (inactive)	-0.164 (inactive)	1.47	2.3 (inactive)	-0.0617	0.209	0.149	0.19
CC(c1ccccc1)C(O)C1C=CC2C(=O)N(C)C(=O)C2N1N(c1ccccc1)c1ccccc1 (stereo not given)	1	0.23	0.0395	-0.167	1.08	0.504	1.03	-0.206 (inactive)	0.657	-0.0024	0.396	0.414 (inactive)	0.184 (inactive)	1.27 (inactive)	1.65	-1.1 (inactive)	0.424	-0.959	0.363	-0.0322
